Measured values published in PubChem BioAssay.
For some assays here: Potency and affinity values are given separately. Activity calls are given as the source filed them. Unless noted, how the calls were made is not given here.

How the values were obtained:
[1] = antimalarial activity against Dd2 strain (AID 2302;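 active means growth inhibition above 50% at the single 2 µM test dose, taken to imply half-maximal potency below 2 µM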;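 further: 0% = DMSO untreated growth and 100% = chloroquine plus artemisinin killed control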); settings: P. falciparum Dd2 in RBCs, LDH growth readout, 72 h; at 2 µM; active compounds read high
[2] = human hepatoma cell viability loss – ATP luminescence, cytotoxicity control for P. falciparum antimalarial project, primary screen (AID 2303;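 active means inhibition above 50%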;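 further: 0% = DMSO wells and 100% = digitonin-killed cells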); settings: HepG2 viability, 24-48 h, at 10 µM, active compounds read high
[3] = biological target: L-lactate dehydrogenase (Plasmodium falciparum (isolate CDC / Honduras)) (UniProt Q27743); assay: PfLDH activity inhibition – cell lysate, 3D7 strain, counter-screen for P. falciparum growth inhibition project (AID 2304);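 further: 0% = vehicle and 100% = reference inhibitor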; settings: P. falciparum 3D7 crude extract, LDH APAD/NBT absorbance; at 2 µM; active compounds read high
[4] = inhibition of 3D7 malaria parasite growth – strain 3D7 (AID 2306);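 further: 0% = DMSO wells and 100% = chloroquine plus artemisinin control wells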; settings: P. falciparum 3D7 erythrocytic growth, LDH absorbance, 72 h; at 2 µM; active compounds read high
[5] = biological target: Calcium-dependent protein kinase 1 (Plasmodium falciparum (isolate 3D7)) (UniProt P62344); assay: PfCDPK1 kinase inhibitors, biochemical, TCAMS library (AID 1159585; cut-off not given, nearly all actives have IC50 up to about 0.98 µM;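 further: inhibitors leave more ATP so luminescence rises with inhibition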); settings: recombinant PfCDPK1, Kinase-Glo ATP depletion luminescence
[6] = biological target: Plasmodium falciparum protein kinase 6 (PK6, PF3D7_1337100) (UniProt Q8IDW1); assay: PfPK6 kinase inhibitors, biochemical, TCAMS library (AID 1159586); settings: recombinant PfPK6, Kinase-Glo ATP depletion luminescence
[7] = biological target: Protein kinase 7 (PK7), Plasmodium falciparum 3D7 (PF3D7_0213400) (UniProt Q7YTF7); assay: inhibition of Plasmodium PK7 catalytic activity – biochemical, TCAMS antimalarial set, Kinase-Glo luminescence (AID 1159587); settings: recombinant PfPK7, Kinase-Glo ATP depletion luminescence
[8] = biological target: Calcium-dependent protein kinase 4 (Plasmodium falciparum (isolate 3D7)) (UniProt Q8IBS5); assay: PfCDPK4 kinase inhibitors, biochemical, TCAMS library (AID 1159588; cut-off not given, nearly all actives have IC50 up to about 0.91 µM); settings: recombinant PfCDPK4, Kinase-Glo ATP depletion luminescence
Chain of Calcium-dependent protein kinase 4 (Plasmodium falciparum (isolate 3D7)) (Q8IBS5 whole entry, looked up): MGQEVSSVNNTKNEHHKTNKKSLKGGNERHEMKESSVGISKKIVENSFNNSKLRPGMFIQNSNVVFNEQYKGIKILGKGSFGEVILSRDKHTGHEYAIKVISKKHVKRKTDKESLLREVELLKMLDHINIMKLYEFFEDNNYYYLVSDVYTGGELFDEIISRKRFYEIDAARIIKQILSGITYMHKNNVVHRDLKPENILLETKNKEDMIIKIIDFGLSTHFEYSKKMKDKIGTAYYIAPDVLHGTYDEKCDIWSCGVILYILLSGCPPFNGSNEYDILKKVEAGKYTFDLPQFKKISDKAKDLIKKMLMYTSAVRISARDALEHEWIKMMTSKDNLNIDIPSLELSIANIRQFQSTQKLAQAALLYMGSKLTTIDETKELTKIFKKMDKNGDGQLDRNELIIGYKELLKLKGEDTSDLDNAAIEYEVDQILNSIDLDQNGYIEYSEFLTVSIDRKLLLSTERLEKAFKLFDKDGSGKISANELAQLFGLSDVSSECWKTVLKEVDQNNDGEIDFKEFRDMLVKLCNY

Chain of Protein kinase 7 (PK7), Plasmodium falciparum 3D7 (PF3D7_0213400) (Q7YTF7 1-343): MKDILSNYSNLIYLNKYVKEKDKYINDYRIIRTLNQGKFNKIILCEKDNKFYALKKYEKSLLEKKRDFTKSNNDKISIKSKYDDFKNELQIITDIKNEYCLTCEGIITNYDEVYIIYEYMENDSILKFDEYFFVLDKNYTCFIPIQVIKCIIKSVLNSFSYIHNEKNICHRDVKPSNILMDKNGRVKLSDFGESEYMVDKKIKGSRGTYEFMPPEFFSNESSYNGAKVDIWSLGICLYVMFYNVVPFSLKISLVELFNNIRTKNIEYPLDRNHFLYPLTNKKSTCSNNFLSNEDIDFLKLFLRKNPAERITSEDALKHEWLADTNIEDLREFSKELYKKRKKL
Chain of Calcium-dependent protein kinase 1 (Plasmodium falciparum (isolate 3D7)) (P62344 whole entry, looked up): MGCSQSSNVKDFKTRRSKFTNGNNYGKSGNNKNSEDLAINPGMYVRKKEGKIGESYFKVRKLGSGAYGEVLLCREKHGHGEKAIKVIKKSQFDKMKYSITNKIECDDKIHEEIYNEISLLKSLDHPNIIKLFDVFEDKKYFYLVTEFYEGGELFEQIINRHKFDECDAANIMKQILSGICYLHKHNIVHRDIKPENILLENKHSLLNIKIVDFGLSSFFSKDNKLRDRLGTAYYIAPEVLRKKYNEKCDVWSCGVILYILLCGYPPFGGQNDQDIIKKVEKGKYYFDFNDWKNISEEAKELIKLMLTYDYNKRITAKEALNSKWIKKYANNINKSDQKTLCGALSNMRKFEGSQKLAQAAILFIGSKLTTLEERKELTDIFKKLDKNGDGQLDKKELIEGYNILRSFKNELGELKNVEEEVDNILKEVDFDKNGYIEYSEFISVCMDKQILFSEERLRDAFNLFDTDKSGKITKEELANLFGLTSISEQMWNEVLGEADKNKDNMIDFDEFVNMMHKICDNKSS
Chain of L-lactate dehydrogenase (Plasmodium falciparum (isolate CDC / Honduras)) (Q27743 whole entry, looked up): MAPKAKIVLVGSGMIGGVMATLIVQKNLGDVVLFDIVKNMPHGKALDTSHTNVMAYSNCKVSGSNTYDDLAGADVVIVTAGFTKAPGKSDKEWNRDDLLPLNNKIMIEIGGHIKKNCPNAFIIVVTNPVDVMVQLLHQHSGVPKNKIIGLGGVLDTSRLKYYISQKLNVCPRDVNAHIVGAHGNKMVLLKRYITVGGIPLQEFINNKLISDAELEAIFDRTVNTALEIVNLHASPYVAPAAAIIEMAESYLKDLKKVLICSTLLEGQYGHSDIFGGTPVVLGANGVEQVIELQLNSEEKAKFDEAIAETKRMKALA
Chain of Plasmodium falciparum protein kinase 6 (PK6, PF3D7_1337100) (Q8IDW1 1-305): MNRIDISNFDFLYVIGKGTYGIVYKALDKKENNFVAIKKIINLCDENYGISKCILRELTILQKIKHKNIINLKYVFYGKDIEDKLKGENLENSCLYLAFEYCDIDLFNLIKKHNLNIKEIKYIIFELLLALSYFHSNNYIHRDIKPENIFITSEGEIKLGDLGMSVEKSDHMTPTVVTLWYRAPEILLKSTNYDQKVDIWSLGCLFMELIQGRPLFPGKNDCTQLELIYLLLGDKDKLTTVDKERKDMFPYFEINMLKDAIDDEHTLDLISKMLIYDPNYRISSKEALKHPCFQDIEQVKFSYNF

CC(C)CN1C(=O)c2ccc(C(=O)Nc3nccs3)cc2C1=O
active: growth inhibition [4] 89%
inactive: growth inhibition [1] 0% | inhibition [2] 3% | inhibition [3] 1% | outcome [5] | outcome [6] | outcome [7] | outcome [8]

CCN1CCN(CCNc2c3ccccc3nc3ccccc23)CC1
inactive: growth inhibition [1] 8% | inhibition [2] 45% | inhibition [3] 0% | outcome [5] | outcome [6] | outcome [7] | outcome [8]
active: growth inhibition [4] 93%

CCOc1ccc(Nc2ccc3nonc3c2S(=O)(=O)Nc2ccc(OCC)cc2)cc1
inactive: inhibition [2] 6% | inhibition [3] -2% | outcome [5] | outcome [6] | outcome [7] | outcome [8]
active: growth inhibition [1] 93% | growth inhibition [4] 100%

CC(O)c1cccc(-c2ccc(Nc3ccnc4cc(-c5nccs5)ccc34)cc2)c1 (stereo not given)
inactive: inhibition [2] 31% | inhibition [3] -1% | outcome [5] | outcome [6] | outcome [7] | outcome [8]
active: growth inhibition [1] 69% | growth inhibition [4] 91%

N#Cc1ccccc1Sc1ccccc1C(=O)Nc1ccc2ccccc2n1
active: growth inhibition [1] 85% | growth inhibition [4] 92%
inactive: inhibition [2] -3% | inhibition [3] 0% | outcome [5] | outcome [6] | outcome [7] | outcome [8]

Nc1ccc(-c2cnc3[nH]cc(-c4ccc(C(=O)O)cc4)c3c2)cn1
active: growth inhibition [1] 99% | growth inhibition [4] 97%
inactive: inhibition [2] 48% | inhibition [3] 1% | outcome [5] | outcome [6] | outcome [7] | outcome [8]

COc1cccc(C(=O)NC(c2ccc(Cl)cc2Cl)c2cc(Cl)c3cccnc3c2O)c1 (stereo not given)
inactive: inhibition [2] 37% | inhibition [3] -8% | outcome [5] | outcome [6] | outcome [7] | outcome [8]
active: growth inhibition [1] 76% | growth inhibition [4] 100%

COc1ccccc1C(C)NCC(=O)Nc1ccccc1Sc1ccccc1 (stereo not given)
inactive: growth inhibition [1] 7% | inhibition [2] -7% | inhibition [3] -1% | outcome [5] | outcome [6] | outcome [7] | outcome [8]
active: growth inhibition [4] 89%

CN(C)CCNC(=O)c1ccc2c(c1)ncn2-c1cc(OCc2ccccc2C(F)(F)F)c(C(N)=O)s1 (tested in a mixture with another compound)
active: growth inhibition [4] 90%
inactive: growth inhibition [1] 8% | inhibition [2] -9% | inhibition [3] 1% | outcome [5] | outcome [6] | outcome [7] | outcome [8]

c1cc(CN2CCCCC2)cc(-c2cccc(-c3nc4ccccc4[nH]3)c2)c1
inactive: growth inhibition [1] 37% | inhibition [2] 39% | inhibition [3] 0% | outcome [5] | outcome [6] | outcome [7] | outcome [8]
active: growth inhibition [4] 100%

CC(C)(C)N1CCC(N(Cc2ccc(-c3ccc(C(F)(F)F)cc3)cc2)C(=O)Cn2c(CCc3cccc(F)c3F)nc(=O)c3cccnc32)CC1
active: growth inhibition [1] 53% | inhibition [2] 94% | growth inhibition [4] 100%
inactive: inhibition [3] 3% | outcome [5] | outcome [6] | outcome [7] | outcome [8]

COc1cc(C2C(Oc3ccccc3)C(=O)N2Cc2ccc(F)cc2)cc(OC)c1OC (stereo not given)
inactive: inhibition [2] -2% | inhibition [3] 4% | outcome [5] | outcome [6] | outcome [7] | outcome [8]
active: growth inhibition [1] 97% | growth inhibition [4] 100%

N#Cc1ccc(-c2ccc(C(=O)Nc3ccc4c(c3)CCN(C3CCC3)CC4)nc2)cc1
active: growth inhibition [1] 63% | growth inhibition [4] 99%
inactive: inhibition [2] 21% | inhibition [3] 0% | outcome [5] | outcome [6] | outcome [7] | outcome [8]

O=S1N=C(NCCCN(Cc2cccs2)c2ccccn2)C(NCc2ccccc2)=N1 (stereo not given)
inactive: growth inhibition [1] 25% | inhibition [2] 10% | inhibition [3] 0% | outcome [5] | outcome [6] | outcome [7] | outcome [8]
active: growth inhibition [4] 92%

CN(C)c1cc(C(=O)N[C@@H](Cc2ccccc2)[C@H](O)CNC2CCCCC2)cc2[nH]ccc12
active: growth inhibition [1] 97% | growth inhibition [4] 98%
inactive: inhibition [2] 10% | inhibition [3] 3% | outcome [5] | outcome [6] | outcome [7] | outcome [8]

Cc1cc(I)ccc1Nc1nc2nonc2nc1Nc1ccc(I)cc1C
inactive: inhibition [3] -2% | outcome [5] | outcome [6] | outcome [7] | outcome [8]
active: growth inhibition [1] 96% | inhibition [2] 78% | growth inhibition [4] 100%

CN1CCC(Oc2ccc(CN3CC[C@H](NC(=O)c4ccc(Cl)c(Cl)c4)C3)cc2Cl)C1 (stereo not given in full)
active: growth inhibition [1] 78% | inhibition [2] 68% | growth inhibition [4] 101%
inactive: inhibition [3] 0% | outcome [5] | outcome [6] | outcome [7] | outcome [8]

CC(C)(C)OC(=O)NCc1ccc(Nc2nnc(-c3cccc(C(=O)NCCC(c4ccccc4)c4ccccc4)c3)o2)cc1
inactive: inhibition [2] -4% | inhibition [3] -2% | outcome [5] | outcome [6] | outcome [7] | outcome [8]
active: growth inhibition [1] 89% | growth inhibition [4] 100%

O=S(=O)(NCCN1CCCC1)c1ccc(-c2ccc(CNCc3ccc(F)cc3)cc2)cc1F
inactive: growth inhibition [1] 21% | inhibition [2] 40% | inhibition [3] 2% | outcome [5] | outcome [6] | outcome [7] | outcome [8]
active: growth inhibition [4] 82%

O=C1CC(C(=O)O)CC(=O)N1
inactive: inhibition [2] -3% | inhibition [3] 6% | outcome [5] | outcome [6] | outcome [7] | outcome [8]
active: growth inhibition [1] 88% | growth inhibition [4] 94%

Cc1ccccc1C1CCN(C2CCC(NC(=O)/C=C/c3ccc(C(F)(F)F)cc3F)CC2)CC1 (stereo not given)
inactive: inhibition [3] -2% | outcome [5] | outcome [6] | outcome [7] | outcome [8]
active: growth inhibition [1] 58% | inhibition [2] 72% | growth inhibition [4] 99%

CC(C)CNC(=O)c1cncc(-c2ccc(CN(C)C3CCN(C)CC3)cc2)c1
active: growth inhibition [1] 84% | growth inhibition [4] 101%
inactive: inhibition [2] 15% | inhibition [3] -1% | outcome [5] | outcome [6] | outcome [7] | outcome [8]

Cc1cc(N2Cc3ccccc3C2)nc(Nc2ccc(S(=O)(=O)N3CCOCC3)cc2)n1
inactive: inhibition [2] 13% | inhibition [3] 0% | outcome [5] | outcome [6] | outcome [7] | outcome [8]
active: growth inhibition [1] 85% | growth inhibition [4] 101%

Cc1cc(N2CCN(CC3CCN(C)CC3)CC2)nc(Nc2ccc(Br)cc2)n1
active: growth inhibition [1] 100% | growth inhibition [4] 100%
inactive: inhibition [2] 31% | inhibition [3] 5% | outcome [5] | outcome [6] | outcome [7] | outcome [8]

Cc1ccccc1CN1CCCN(Cc2ccc(C(=O)Nc3ccc(C(C)(C)C)cc3)cc2)CC1
active: inhibition [2] 52% | growth inhibition [4] 89%
inactive: growth inhibition [1] 5% | inhibition [3] -1% | outcome [5] | outcome [6] | outcome [7] | outcome [8]

CC(C)n1cc(CN2CCCC(C(=O)Nc3cccc(-c4cc5ccccc5[nH]4)c3)C2)cn1 (stereo not given)
active: growth inhibition [1] 65% | growth inhibition [4] 96%
inactive: inhibition [2] 34% | inhibition [3] -3% | outcome [5] | outcome [6] | outcome [7] | outcome [8]

CCCCOc1cc(OC)c2ccccc2c1CCNCCCCNCCc1c(OCCCC)cc(OC)c2ccccc12
active: growth inhibition [1] 82% | inhibition [2] 100% | growth inhibition [4] 82%
inactive: inhibition [3] -6% | outcome [5] | outcome [6] | outcome [7] | outcome [8]

c1cc(-c2nc3ccccc3[nH]2)nc(-c2nc3ccccc3[nH]2)c1
active: growth inhibition [4] 87%
inactive: growth inhibition [1] 24% | inhibition [2] 7% | inhibition [3] 0% | outcome [5] | outcome [6] | outcome [7] | outcome [8]

O=C(Nc1ccc(N2CCN(C(=O)C=Cc3ccccc3)CC2)c(Cl)c1)c1ccc([N+](=O)[O-])o1
active: growth inhibition [1] 90% | inhibition [2] 98% | growth inhibition [4] 97%
inactive: inhibition [3] -5% | outcome [5] | outcome [6] | outcome [7] | outcome [8]

CCCCCOc1ccc(NC2=CC(=O)C(=O)c3ccccc32)cc1
inactive: inhibition [2] 10% | inhibition [3] -4% | outcome [5] | outcome [6] | outcome [7] | outcome [8]
active: growth inhibition [1] 96% | growth inhibition [4] 99%

CCNc1cc(C)nc(Nc2ccccc2)n1
inactive: growth inhibition [1] 8% | inhibition [2] 16% | inhibition [3] -1% | outcome [5] | outcome [6] | outcome [7] | outcome [8]
active: growth inhibition [4] 92%

COc1cc(CNCCC(C)C)ccc1OCc1cccc(COc2ccc(CNCCC(C)C)cc2OC)c1
inactive: growth inhibition [1] 20% | inhibition [3] 6% | outcome [5] | outcome [6] | outcome [7] | outcome [8]
active: inhibition [2] 97% | growth inhibition [4] 99%

CCc1ccc(C(=O)NC(=O)c2ccccc2O)cc1
active: growth inhibition [1] 84% | growth inhibition [4] 95%
inactive: inhibition [2] -4% | inhibition [3] 1% | outcome [5] | outcome [6] | outcome [7] | outcome [8]

CN(C)c1ccc(-c2csc(C(=O)NCC3CCN(CCC(C)(C)C)C3)c2)cc1 (stereo not given)
active: growth inhibition [4] 87%
inactive: growth inhibition [1] 16% | inhibition [2] 29% | inhibition [3] 4% | outcome [5] | outcome [6] | outcome [7] | outcome [8]

OCc1ccc(-c2cncc(Nc3ccc(F)c(Cl)c3)c2)cc1
active: growth inhibition [1] 99% | growth inhibition [4] 92%
inactive: inhibition [2] 2% | inhibition [3] -2% | outcome [5] | outcome [6] | outcome [7] | outcome [8]

COc1ccc(C2(CNCC(O)c3cccc([N+](=O)[O-])c3)CCCCC2)cc1OC (stereo not given)
active: growth inhibition [1] 85% | growth inhibition [4] 95%
inactive: inhibition [2] -2% | inhibition [3] 3% | outcome [5] | outcome [6] | outcome [7] | outcome [8]

COc1ccc(-c2cccc(NC(=O)c3ccc(C#N)cc3)c2)cc1CNC(C)C
active: growth inhibition [4] 100%
inactive: growth inhibition [1] 14% | inhibition [2] 25% | inhibition [3] -1% | outcome [5] | outcome [6] | outcome [7] | outcome [8]

COc1cc(CS(C)(=O)=O)ccc1Nc1nccc(-c2c(-c3cccc(NC(=O)c4c(F)cccc4F)c3)nn3ccccc23)n1
active: growth inhibition [1] 71% | growth inhibition [4] 92%
inactive: inhibition [2] 46% | inhibition [3] 3% | outcome [5] | outcome [6] | outcome [7] | outcome [8]

CC(C)[C@H]1C(=O)N(S(C)(=O)=O)[C@H]2CCN(C(=O)c3ccc(CN4CCCCC4)c([N+](=O)[O-])c3)[C@H]12
inactive: inhibition [2] 10% | inhibition [3] 3% | outcome [5] | outcome [6] | outcome [7] | outcome [8]
active: growth inhibition [1] 100% | growth inhibition [4] 100%

Oc1cccc(Nc2ccnc3cc(-c4cc5ccccc5o4)ccc23)c1
active: growth inhibition [1] 71% | growth inhibition [4] 102%
inactive: inhibition [2] 9% | inhibition [3] -1% | outcome [5] | outcome [6] | outcome [7] | outcome [8]
